Experimental data published in PubChem BioAssay (NCI).
Compounds without any hit were thinned out: in the full panel of roughly 83,000, 20% have a hit.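 Step 1: grow cells in 96-well plates. Step 2: add test compound at a single concentration. Step 3: incubate 48 h. Step 4: record percent growth.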 Unmarked numbers belong to inactive results. The source made the active and inactive calls. Rule for the calls: active = growth percent below 10; inactive = the rest.

Tests used:
Test in all cases: NCI-60 one-dose screen, 48 h (100 = growth as untreated, 0 = no growth, -100 = all killed)
Conditions in all cases: 10 µM unless noted
SNB-75 CNS = test system: SNB-75 CNS
SNB-19 CNS = test system: SNB-19 CNS
U251 CNS = test system: U251 CNS
SK-MEL-5 melanoma = test system: SK-MEL-5 melanoma
UACC-62 melanoma = test system: UACC-62 melanoma
LOX IMVI melanoma = test system: LOX IMVI melanoma
SK-MEL-28 melanoma = test system: SK-MEL-28 melanoma
EKVX NSCLC = test system: EKVX NSCLC
UO-31 renal = test system: UO-31 renal
TK-10 renal = test system: TK-10 renal
ACHN renal = test system: ACHN renal
CAKI-1 renal = test system: CAKI-1 renal
A498 renal = test system: A498 renal
CCRF-CEM leukemia = test system: CCRF-CEM leukemia
MOLT-4 leukemia = test system: MOLT-4 leukemia
SR leukemia = test system: SR leukemia
SN12C renal = test system: SN12C renal
PC-3 prostate = test system: PC-3 prostate
SK-MEL-2 melanoma = test system: SK-MEL-2 melanoma

| SMILES | growth (SNB-75 CNS) | growth (SNB-19 CNS) [%] | growth (U251 CNS) | growth (SK-MEL-5 melanoma) | growth (UACC-62 melanoma) | growth (LOX IMVI melanoma) | growth (SK-MEL-28 melanoma) | growth (EKVX NSCLC) [%] | growth (UO-31 renal) | growth (TK-10 renal) | growth (ACHN renal) | growth (CAKI-1 renal) | growth (A498 renal) | growth (CCRF-CEM leukemia) | growth (MOLT-4 leukemia) | growth (SR leukemia) | growth (SN12C renal) [%] | growth (PC-3 prostate) [%] | growth (SK-MEL-2 melanoma) [%] |
| --- | --- | --- | --- | --- | --- | --- | --- | --- | --- | --- | --- | --- | --- | --- | --- | --- | --- | --- | --- |
| C[N+]1(CCC[N+]2(C)C[C@@H]3[C@H](C2)[C@@H]2C=C[C@H]3C2)CCOCC1 (some centres undefined) | 103% | 107 | 109% | 106% | 97.7% | 96% | 109% | 118 | 73.9% | 113% | 90.9% | 101% | 103% | 110% | 108% | 110% | – | – | – |
| COc1ccc(-c2cc(Cc3cccs3)c(=O)n(Cn3cncn3)n2)cc1 | 106% | 91.8 | 97.2% | 92.9% | 86.2% | 98% | 108% | 103 | 86.4% | 113% | 97.6% | 98.3% | – | 102% | 93% | 84% | 93.1 | – | – |
| COc1ccc(-c2cc(Cc3cccs3)c(=O)n(Cn3ccc4ccccc43)n2)cc1 | 92.6% | 102 | 104% | 104% | 87.7% | 96.5% | 114% | 101 | 83% | 98.1% | 102% | 95.7% | 98.9% | 66% | 97.5% | 87% | 97.7 | – | – |
| NCCCc1nnc(CCC(=O)c2nc3ccccc3[nH]2)o1 | 90.8% | 102 | 102% | 108% | 90.2% | 90.9% | 105% | 117 | 91.8% | 102% | 97.1% | 103% | 97.4% | 90.9% | 98.2% | 84.5% | – | – | – |
| O=C1CC(=O)N(c2ccccc2)O1 | 85% | 110 | 104% | 97.6% | 93.9% | 89.5% | 107% | 108 | 61.7% | 122% | 97.4% | 94.8% | 94.6% | 110% | 114% | 110% | 94.9 | – | – |
| COc1ccc(/C=N\Nc2ccc([N+](=O)[O-])cn2)cc1OC | -0.426% (active) | 39.7 | -18.5% (active) | 85.5% | 81.7% | 68.7% | 79.5% | 63.6 | -11.9% (active) | -63.4% (active) | -3.48% (active) | 43.1% | -26.2% (active) | 124% | 101% | 52.9% | 26.2 | – | – |
| c1coc([C@@H]2C[C@@H]3Cc4ccc5ccccc5c4N2O3)c1 | 89.2% | 104 | 102% | 101% | 103% | 103% | 111% | 103 | 75% | 88.6% | 107% | 84.7% | 90.2% | 79% | 73.7% | 88.8% | 108 | – | – |
| COC(=O)CCC1=C(C)/C(=C/c2[nH]c(-c3ccc[nH]3)cc2OC)N=C1C | -32% (active) | 44.7 | -1.49% (active) | – | -49.6% (active) | -64.3% (active) | -0.539% (active) | 46.4 | -50.9% (active) | 28.1% | 8.35% (active) | 11.1% | 66.8% | -23.6% (active) | -28.3% (active) | -32.1% (active) | 34.8 | – | – |
| Cc1cc(C)c2c(c1)N1OC(C2)C[C@H]1/C=C/c1ccccc1 (some centres undefined) | 109% | 103 | 107% | 93.7% | 88% | 94.4% | 104% | 90 | 79.1% | 108% | 112% | 85.6% | 99.9% | 92.9% | 77.7% | 83.2% | 92.2 | – | – |
| COC(=O)CC1=C(C)/C(=C/c2[nH]c(-c3ccc[nH]3)cc2OC)N=C1C | -38.6% (active) | 32.3 | 5.15% (active) | -92.8% (active) | -46.5% (active) | -57.6% (active) | -3.01% (active) | 27.9 | -68.9% (active) | 6.46% (active) | -13.4% (active) | 8.04% (active) | -5.38% (active) | -13.5% (active) | -49% (active) | -47.8% (active) | 21.4 | – | – |
| CCOC(=O)c1c(NC(=O)C2CCCCC2C(=O)O)sc2c1CCCC2 (centres undefined) | 97.3% | 99.8 | 99.1% | – | 103% | 90% | 110% | – | 81.4% | – | 98.2% | 92.7% | 109% | 99.6% | 105% | 111% | – | 101 | 107 |
| C=CCOc1ccc2c(c1)CC[C@@H]1[C@@H]2CC[C@@]2(C)[C@H]1CC[C@]2(C)O | 93.3% | 110 | 74.7% | 95.3% | 85% | 76.2% | 97.2% | 82 | 92.6% | 56.7% | 85.8% | 75.4% | 90.5% | 70.7% | 72.5% | 58% | 96.7 | – | – |
| O=[N+]([O-])c1ccc(N/N=C/c2c(O)ccc3ccccc23)nc1 | 69.3% | 62.7 | 35.8% | 40% | 41.7% | 21% | 64.8% | 32.3 | 9.52% (active) | 47.3% | 15% | 6.36% (active) | 111% | 2.5% (active) | 10.5% | 14.1% | 49.4 | – | – |
| O=C(CCc1nnc(Cn2cncn2)o1)c1nc2ccccc2[nH]1 | 99.1% | 111 | 103% | 105% | – | 94.4% | 105% | 116 | 92.4% | 108% | 113% | 102% | 96% | 96.4% | 92.4% | 82% | 92.6 | – | – |
| CC(c1ccccn1)C(C)(O)C(C)c1ccccn1 (centres undefined) | 99.7% | 98.9 | 98.7% | 105% | – | 95.6% | 111% | 95.3 | 90.2% | 99.6% | 103% | 104% | 105% | 114% | 65.1% | – | 103 | 98.9 | 105 |
| COC(=O)CCC1=C(CC(=O)OC)C(C)=N/C1=C\c1[nH]c(-c2ccc[nH]2)cc1OC | 12.9% | 69.3 | 26.5% | -22.7% (active) | -4.87% (active) | -48.3% (active) | – | 61.5 | -25.3% (active) | 28.3% | 15.5% | 24.7% | 72.1% | 2.36% (active) | -6.53% (active) | -24.6% (active) | 38.7 | – | – |
| COc1ccc2nccc(/C=C/c3ccnc4ccc(OC)cc34)c2c1 | 102% | 109 | 107% | 116% | 109% | 106% | 92.8% | 105 | 97% | 148% | 102% | – | 87.9% | 59.6% | 33.1% | 21.4% | 118 | – | 112 |
| O=C(CCc1nnc(Cn2ccnc2)o1)c1nc2ccccc2[nH]1 | 97.9% | 108 | 110% | 104% | 91% | 90.4% | 116% | 99.2 | 92% | 110% | 107% | 110% | 101% | 101% | 92.8% | 87.7% | 98.5 | – | – |
| Clc1ccccc1[C@@H]1C[C@@H]2Cc3cc(Br)c4ccccc4c3N1O2 | 4.57% (active) | 38.2 | 34.4% | 30.2% | 24.4% | 37% | 47.5% | 70 | 40.3% | 63.6% | 53.5% | 40.4% | 15.7% | – | 17.2% | 3.11% (active) | 44.3 | – | – |
